tim23-1 inh: inhibits growth of tim23-1 mutant yeast | 1.3% of 330,000 active | inhibition, % at 20 µM | AID 463212 | S. cerevisiae tim23-1 growth, BacTiter-Glo luminescence, 24 h;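 active = growth inhibition of the mutant yeast at or above 50%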;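 also: temperature-sensitive mutant grown at 25 °C; plate controls were DMSO-treated mutant yeast for no effect and medium wells lacking yeast for full effect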
MPTP block: permeability transition pore inhibition; isolated mouse mitochondria, Ca2+ swelling absorbance, 30 min; inhibition, % at 10 µM; 1.4% of 360,000 active;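 active = inhibition of 50% or more, scaled per plate between neutral and stimulator controls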;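 also: 0% = DMSO wells given calcium and 100% = 1 mM EGTA wells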
tim10-1 inh: inhibits growth of tim10-1 mutant yeast; 2.2% of 330,000 active; inhibition, % at 20 µM; S. cerevisiae tim10-1 ts strain growth, BacTiter-Glo, 24 h;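 active = inhibition of at least 40%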;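 also: mutant grown at 25 °C; 0% = DMSO wells with yeast and 100% = wells holding no yeast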
TIM10 inh: growth inhibitors of TIM10 yeast strain. S. cerevisiae TIM10 strain growth, BacTiter-Glo luminescence, 24 h. inhibition, % at 10 µM. 1.4% of 330,000 active. AID 463195;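 active = inhibition of 40% or more at the single tested concentration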;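 also: wild-type TIM10 isogenic control strain grown at permissive 25 °C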
Mdm2-MdmX inh: inhibitors of human Mdm2/MdmX interaction; SaOS-2 split-luciferase Mdm2/MdmX complementation, luminescence; O15151+Q00987; inhibition, % at 8 µM; 3% of 330,000 active;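 active = inhibition of at least 50% at 8 µM in the primary screen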
Target sequence (O15151 whole entry, looked up): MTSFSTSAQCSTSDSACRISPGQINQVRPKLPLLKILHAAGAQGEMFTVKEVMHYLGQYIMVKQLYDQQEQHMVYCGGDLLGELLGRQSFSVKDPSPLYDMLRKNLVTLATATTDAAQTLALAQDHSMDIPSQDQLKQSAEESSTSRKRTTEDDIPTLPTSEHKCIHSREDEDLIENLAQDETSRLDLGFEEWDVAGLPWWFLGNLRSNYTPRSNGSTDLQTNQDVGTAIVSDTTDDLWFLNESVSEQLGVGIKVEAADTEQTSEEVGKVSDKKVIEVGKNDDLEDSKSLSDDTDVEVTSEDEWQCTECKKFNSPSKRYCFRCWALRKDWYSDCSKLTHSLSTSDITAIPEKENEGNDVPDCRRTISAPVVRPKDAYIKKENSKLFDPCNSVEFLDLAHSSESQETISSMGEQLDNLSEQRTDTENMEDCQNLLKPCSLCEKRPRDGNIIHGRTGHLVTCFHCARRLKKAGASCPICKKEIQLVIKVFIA
Target sequence (Q00987 whole entry, looked up): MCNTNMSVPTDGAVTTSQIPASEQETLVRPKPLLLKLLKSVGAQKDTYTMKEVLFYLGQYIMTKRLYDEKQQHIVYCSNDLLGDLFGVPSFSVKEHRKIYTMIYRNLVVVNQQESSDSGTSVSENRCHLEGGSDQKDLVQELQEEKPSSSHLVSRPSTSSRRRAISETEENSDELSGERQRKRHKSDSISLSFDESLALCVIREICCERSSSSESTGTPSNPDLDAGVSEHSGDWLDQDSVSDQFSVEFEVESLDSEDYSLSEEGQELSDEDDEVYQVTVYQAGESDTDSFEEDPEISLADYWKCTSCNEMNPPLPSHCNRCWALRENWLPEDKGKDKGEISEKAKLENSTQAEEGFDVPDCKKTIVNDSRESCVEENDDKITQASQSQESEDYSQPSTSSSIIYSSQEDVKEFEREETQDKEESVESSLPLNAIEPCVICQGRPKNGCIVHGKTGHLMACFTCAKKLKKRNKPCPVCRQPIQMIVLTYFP
Mdm2-MdmX conf: human Mdm2/MdmX binding inhibition, confirmed; shares compounds with Mdm2-MdmX inh; luminescent assay; inhibition, % at 8 µM; 55% of 10,000 active; in the data active = inhibition above about 40%
Full FLuc ctr: inhibits full-length luciferase, flagging false Mdm2/MdmX hits | shares compounds with Mdm2-MdmX inh | SaOS-2 full-length luciferase counterscreen, luminescence | inhibition, % at 8 µM | 77% of 6,200 active | AID 504607;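 active = mean inhibition at 8 µM reaching about 37%, which flags the compound as non-specific, limit read from the data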;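 also: p53-null SaOS-2 cells with luciferase driven by a doxycycline-inducible promoter; compound on cells about two nights before reading with doxycycline added after day one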
MPTP counter: Rhodamine 123 counter-screen of mitochondrial pore hits. shares compounds with MPTP block. 78% of 5,000 active. isolated mitochondria, membrane potential, Rhodamine 123 fluorescence. AID 624504. inhibition, % at 10 µM; in the data active = inhibition above about 22%;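 also: 0% = DMSO vehicle and 100% = positive control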
MPTP abs DR: MPTP inhibition, dose response swelling confirmation | AID 651561 | 58% of 780 active | shares compounds with MPTP block | isolated mitochondria swelling, absorbance | IC50, µM; in the data active = IC50 below about 20 µM
MPTP counter DR: counter-screen for mitochondrial permeability transition pore inhibitors, dose response; 49% of 780 active; IC50, µM; isolated mitochondria counterscreen, fluorescence read-out; AID 651564; shares compounds with MPTP block; in the data active = IC50 below about 80 µM
An asterisk follows results filed as active; i = inactive; . = no result shown. Compounds with a hit are over-represented: about 6.3% of the library has one in this group of screens.

SMILES	tim23-1 inh	MPTP block	tim10-1 inh	TIM10 inh	Mdm2-MdmX inh	Mdm2-MdmX conf	Full FLuc ctr	MPTP counter	others
CC1=C([N+](=O)[O-])C(c2ccccc2)C2=C(N1)c1ccccc1C2=O (configuration not stated)	18.5	87.8*	26.1	8.3	56.5*	63.0*	79.1*	65.3*
O=C1c2ccccc2C2=Nc3ccccc3SC(c3ccc(Cl)cc3)C12 (configuration not stated)	31.9	89.2*	19.2	15.3	87.2*	47.4*	78.1*	55.5*
OC(CNCCC(c1ccccc1)c1ccccc1)COc1ccccc1 (configuration not stated)	15.1	76.8*	21.5	17.3	70.2*	25.9	.	15.2	MPTP abs DR=2.86*;MPTP counter DR=17.7*
CC(C)(C)c1ccc(C2CC2C(=O)N/N=C\c2ccc[nH]2)cc1 (configuration not stated)	9.0	105.0*	12.0	0.0	83.7*	73.3*	30.5	97.6*
CC(C)n1nnnc1C1c2ccccc2C(=O)N1CCOc1ccccc1 (configuration not stated)	.	1.3	.	.	.	.	.	.
CN(C)CC1CCCCC1C1(O)c2ccccc2CSc2sccc21 (configuration not stated)	8.2	56.7*	13.4	4.8	60.7*	55.4*	54.1*	-5.2	MPTP abs DR=17.5*;MPTP counter DR=>80
CCOc1ccc(C2=Nn3c(nnc3-c3ccccc3OC)SC2)cc1	.	5.9	.	.	.	.	.	.
CCCCCn1c(N)c(-c2nc3ccccc3s2)c2c([N+](=O)[O-])nn(C)c(=O)c21	7.8	103.7*	35.0	11.2	87.4*	2.5	.	-1.5	MPTP abs DR=i;MPTP counter DR=<2.5*
Cn1c(-c2ccccc2)cc(=NNS(C)(=O)=O)c2cc(S(=O)(=O)O)ccc21	.	-0.2	.	.	.	.	.	.
CCOC(=O)C1=CCN(S(=O)(=O)c2ccc(Br)cc2)C1c1ccccc1 (configuration not stated)	.	1.2	.	.	.	.	.	.
CC1(C(=O)Nc2ccc3c(c2)OCCO3)CSCC(=O)N1CCc1ccccc1F (configuration not stated)	.	-0.7	.	.	.	.	.	.
CCOc1ccc2nc(NC(=O)CCn3cccc3)sc2c1	36.2	-0.1	26.4	8.7	-17.0	.	.	.
O=C(c1cc(C(=O)NCCc2ccccc2)c(=O)n(CCc2ccccc2)c1)c1cc(Cl)ccc1O	15.1	98.5*	11.5	12.0	73.8*	53.7*	61.3*	79.2*
Cc1cc(C)c(NS(=O)(=O)c2ccc(NC(=O)c3cccs3)cc2)c(C)c1	2.8	6.3	8.7	8.0	21.4	.	.	.
COc1ccc(NC(=O)N(C)C[C@H]2OCCCC[C@@H](C)Oc3ccc(N(C)C)cc3C(=O)N([C@H](C)CO)C[C@@H]2C)cc1	.	-0.6	.	.	.	.	.	.
CCOc1ccc(-c2csc(/C(C#N)=C\c3ccc(O)c([N+](=O)[O-])c3)n2)cc1	17.1	73.1*	29.7	20.3	96.4*	82.9*	51.5*	70.3*
O=C1/C(=C/c2ccc(O)c([N+](=O)[O-])c2)SC(=S)N1Cc1ccccc1	7.7	72.7*	18.6	12.4	62.1*	44.9*	70.5*	55.2*
Cc1cccc(C)c1Cn1c(C)c(C(=O)NCCC#N)sc1=O	.	-0.3	.	.	.	.	.	.
Cc1ccc(F)cc1NC(=O)COC(=O)C1CC2CCCC(C1)C2=O (configuration not stated)	.	-0.4	.	.	.	.	.	.
Cn1nc(C(C)(C)C)cc1C(=O)N1CCCCC1c1cc(C(=O)NCc2ccc(F)cc2)no1 (configuration not stated)	.	1.5	.	.	.	.	.	.
CCc1ccc(NC(=O)c2ccc(F)c(S(=O)(=O)NCC3COc4ccccc4O3)c2)cc1 (configuration not stated)	15.9	84.1*	25.4	36.3	55.6*	40.0*	55.1*	77.6*
COc1ccc(C(=O)Nc2ccccc2-c2nnn(CC(=O)NCc3ccco3)n2)cc1	-5.7	2.8	6.3	0.2	17.1	.	.	.
O=c1[nH]c(=O)n(Cc2ccco2)c2c1C(C(F)(F)F)(C(F)(F)F)N=C(CCC1CCCCC1)N2	-20.7	70.5*	4.4	-17.4	62.0*	88.2*	39.5*	89.7*
CC(C)c1ccc(S(=O)(=O)N2CCC(C(=O)N3CCN(c4cccc(Cl)c4)CC3)CC2)cc1	.	0.7	.	.	.	.	.	.
CCc1cc(C)cc(OCCOc2ccccc2/C=N/NC(C)=O)c1	26.6	-0.1	5.8	13.2	26.4	.	.	.
SMILES	tim23-1 inh	MPTP block	tim10-1 inh	TIM10 inh	Mdm2-MdmX inh	Mdm2-MdmX conf	Full FLuc ctr	MPTP counter	others
C=CCCc1ccc(C#N)c(SCc2c(C(=O)OCC)c3cc(OC(C)=O)c(Br)cc3n2C)n1	-0.5	71.3*	1.9	7.1	65.5*	89.3*	20.6	75.8*
COc1ccc(Nc2c(-c3ccc(F)cc3)nc3nc(C)cc(C)n23)cc1	.	-0.2	.	.	.	.	.	.
COc1ccc(/C=C2/Sc3ccc(C(=O)NCCN4CCCCCC4)cc3NC2=O)cc1	31.8	87.1*	26.0	4.7	100.3*	87.6*	5.8	-19.1	MPTP abs DR=14*;MPTP counter DR=39.5*
CN(C)CCN(C(=O)/C=C/c1cccs1)c1nc2c(F)cc(F)cc2s1	16.9	102.0*	27.2	27.1	69.4*	41.9*	28.9	-9.5
CCOC(=O)c1cnc(-n2nc(C)cc2C)nc1NNc1cc(-c2ccccc2)nc(C)n1	-14.0	.	-5.7	1.8	45.1	.	.	.
Cc1ccc(-n2ncc3c(N4CCN(c5ccccc5)CC4)ncnc32)c(C)c1	-4.3	51.4*	7.5	6.3	70.2*	69.5*	64.0*	33.5*
O=C(Nc1ccc(F)cc1)Nc1cc(OCC(F)(F)F)cc(OCC(F)(F)F)c1	15.1	96.7*	10.0	24.5	89.4*	90.5*	52.0*	70.2*
Oc1ccccc1-c1nc(NCc2ccco2)c2ccccc2n1	14.5	21.8	26.4	29.6	3.4	.	.	.
Cc1ccc(C)c(OCC(O)CN2CCC(CN3C(=O)c4cccc5cccc(c45)C3=O)CC2)c1 (configuration not stated)	-8.4	100.5*	3.4	17.2	59.6*	32.6	.	91.6*
C=CC[C@@H](CC(=O)N[C@H](CO)Cc1ccccc1)C(=O)N[C@H](COC(=O)[C@@H](CC=C)Cc1ccc(F)cc1)C(C)(C)C	10.3	0.5	18.0	2.0	36.6	.	.	.
CSc1cccc(NC(=O)NCc2cccc(CNC(=O)Nc3cccc(SC)c3)c2)c1	-0.2	68.1*	-6.9	-23.6	55.5*	45.9*	66.8*	63.0*
COc1ccc(NC(=O)c2cccc(OS(=O)(=O)N(C)C)c2)cc1	-12.3	1.5	10.6	5.1	-32.5	.	.	.
NC(=O)c1cccc(-c2ccnc3c2CC(C(=O)Nc2ccc(Cl)cc2)O3)c1 (configuration not stated)	.	2.5	.	.	.	.	.	.
O=C(Nc1ccccc1)Nc1ccc(Cl)c([N+](=O)[O-])c1	2.1	100.8*	11.8	9.2	79.6*	50.4*	42.7*	99.0*

Compound activity: PubChem BioAssay, Sanford-Burnham Center for Chemical Genomics
